Screening data as filed in PubChem BioAssay.
MsrA act: activates bovine MsrA enzyme. AID 602163. 360,000 compounds, 0.3% hits. activation, % at 10.6 µM. purified bovine MsrA, absorbance read-out; in the data active = activation above about 7.5%;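 note: 0% = vehicle and 100% = reference activator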
MsrA inhibitor: inhibits bovine methionine sulfoxide reductase A; purified bovine MsrA, absorbance read-out; inhibition, % at 15.5 µM; 360,000 compounds, 0.75% hits; in the data active = inhibition above about 4.5%;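 note: 0% = vehicle wells with enzyme and 100% = reference inhibitor wells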
PKA-R1A activ: activators of PKA-R1A complex. activation, % at 11.4 µM. P00514+P68181. PKA-R1A dissociation, Cy5-IP20 fluorescence polarization; scaled: DMSO 0%, 113 µM cGMP 100%. 340,000 compounds, 0.083% hits;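 active = percent activation above the mean of all tested compounds plus 3 SD, cut at about 19% in these data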;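 note: higher means more PKAc released from R1A so a rise in polarization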
PKA-R2B act: PKA-R2B complex activation. PKA-R2B holoenzyme dissociation, Cy5-IP20 fluorescence polarization; R2B truncated from residue 108, S112A mutant; 0% DMSO only, 100% 113 µM cGMP. activation, % at 11.4 µM. 340,000 compounds, 0.079% hits;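 active = activation above a cutoff set at the mean over all compounds plus 3 SD, cut at about 18% in these data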;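 note: higher means more holoenzyme dissociation and a rise in polarization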
Target sequence (P31323 whole entry, looked up, other chains not shown, the tested form may be a part): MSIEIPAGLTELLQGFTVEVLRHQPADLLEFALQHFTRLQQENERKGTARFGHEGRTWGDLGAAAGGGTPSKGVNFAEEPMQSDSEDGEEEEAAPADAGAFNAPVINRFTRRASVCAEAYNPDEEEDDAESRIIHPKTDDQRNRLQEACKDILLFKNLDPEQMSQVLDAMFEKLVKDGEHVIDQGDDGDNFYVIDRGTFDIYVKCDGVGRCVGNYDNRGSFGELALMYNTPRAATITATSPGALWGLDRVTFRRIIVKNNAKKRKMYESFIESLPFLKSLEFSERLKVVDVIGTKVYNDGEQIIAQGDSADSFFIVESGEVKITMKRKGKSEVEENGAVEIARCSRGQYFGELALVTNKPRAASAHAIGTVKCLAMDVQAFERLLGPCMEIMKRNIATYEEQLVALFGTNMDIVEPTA
MsrA act confirm: bovine methionine sulfoxide reductase A activation confirmed | AID 602270 | purified bovine MsrA, absorbance read-out | activation, % at 10.6 µM | 1,000 compounds, 12% hits | shares compounds with MsrA act; in the data active = activation above about 4%;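 note: enzyme coupled to thioredoxin and thioredoxin reductase with NADPH; 0% = vehicle wells and 100% = reference activator wells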
* marks the source's active call; other numbers are inactive results; · = not tested or not shown. Sampled rows, rich in hits. Any-hit rate of the full collection: about 1.1%.

SMILES	MsrA act	MsrA inhibitor	PKA-R1A activ	PKA-R2B act	MsrA act confirm
COC(=O)c1ccc(N2CCN(S(=O)(=O)c3ccc(C)cc3)CC2)c([N+](=O)[O-])c1	-8	1	-5	-8	·
O=C(CSc1nc2ccccc2c(=O)n1-c1ccc(Cl)cc1)N/N=C/C=C/c1ccccc1[N+](=O)[O-]	8.1*	0	1	-10	-4
Cn1c(=O)oc2ccc(S(=O)(=O)Nc3ccc(Cl)cc3[N+](=O)[O-])cc21	·	1	·	·	·
C[C@H](NC(=O)c1nc[nH]c1C(=O)NCCCCCN)C(=O)OCc1ccccc1	-1	0	-7	-2	·
CCOc1ccccc1OCCCNCc1ccco1	13*	0	-2	1	-1
COCCCNC(=O)CCn1c(=O)c2ccccc2n(Cc2cccc([N+](=O)[O-])c2)c1=O	-4	2	-10	-6	·
CN(C)C(CNC(=S)Nc1ccccc1Cl)c1cccnc1 (stereo unspecified)	7.9*	-1	-10	-4	-1
O=C(NCc1cccnc1)C(=O)NCC1OCCN1S(=O)(=O)c1ccc(F)cc1 (stereo unspecified)	8.4*	-1	-2	0	1
COc1ccc(C(=O)NC(C)c2ccccc2)cc1Br (stereo unspecified)	-4	-1	5	-7	·
CC(=O)N1CCOC12CCN(Cc1ccccc1)CC2	8.2*	0	17	-6	-3
O=C1c2ccccc2C(=O)c2c1ccc(O)c2O	-2	1	-12	0	·
O=C(N/N=C/c1ccc(O)c2ncccc12)c1cccc(Br)c1	15*	3	-3	0	-1
S=c1nc(-c2ccccc2Cl)[nH][nH]1	8.1*	0	-8	0	1
CCc1cccc(Nc2cc(C)n(-c3cccc(CC)c3)c(=O)c2)c1	·	-1	·	·	·
O=C(Nc1ccc2ncccc2c1)c1ccccc1	0	-1	-8	-16	·
COc1ccc(-n2cc(CN3CCC(OC)CC3)c(-c3cccc(F)c3)n2)cc1	8.2*	0	1	-8	-4
COC(=O)c1ccc(C2=NOC(C)(c3nnc(Cc4ccccc4)o3)C2)cc1 (stereo unspecified)	8.9*	0	-4	-8	-1
O=C(NCc1ccc(F)cc1)c1cc2ccccc2o1	9.6*	-1	2	-1	0
COc1ccc(C=CC(=O)c2ccc3cc(OC)c(OC)cc3c2)cc1OC	-5	2	-3	1	·
Cc1ccc(-c2nc(=S)c3c(n2Cc2ccco2)CC(C)(C)OC3)cc1	-13	·	-7	-3	·
Cc1nn(C)c(Sc2ccccc2N)c1[N+](=O)[O-]	8.0*	0	0	-18	0
O=C(NC1CC1)c1ccc(NS(=O)(=O)c2ccccc2)cc1	-2	1	-2	5	·
Cc1ccc(CC2C(=O)N(c3ncccn3)C(=O)C2C)cc1 (stereo unspecified)	20*	0	-4	-5	2
CCN=C1NC(c2ccccc2C(F)(F)F)C(C(=O)OC)=C(C)N1Cc1ccc(C(F)(F)F)cc1 (stereo unspecified)	·	-1	·	·	·
CSC1=NCCN1S(=O)(=O)c1ccc(NC(C)=O)cc1	21*	0	3	0	-3
SMILES	MsrA act	MsrA inhibitor	PKA-R1A activ	PKA-R2B act	MsrA act confirm
COc1cccc(/C=C/C(=O)Nc2ccc3[nH]c(=O)[nH]c3c2)c1	-3	3	4	8	·
CCc1cc2c(-c3ccccc3)cc(=O)oc2cc1OC(=O)c1cccs1	11*	2	-3	2	-4
COc1ccc(CN(C(=O)c2ccco2)c2ccc(C)cc2)cc1OC	7.9*	1	-5	-2	-2
CCCN(CCC)Cc1c(C(=O)N/N=C/c2ccc(C)o2)nnn1-c1nonc1N	-2	1	7	4	·
O=C1C=C(c2c(O)ccc3ccccc23)c2ccccc2C1=O	21*	-1	-12	-1	12*
COc1ccc(C)cc1N(C(=O)c1ccccc1F)c1nc2ccccc2s1	13*	0	-2	0	-1
COC(=O)c1cc2c(c3c4cc(C)ccc4n(S(=O)(=O)c4ccc(C)cc4)c13)C(=O)N(C)C2	·	1	·	·	·
COc1ccc(CC(=O)N2CCCc3ccccc32)cc1OC	9.6*	-1	-16	-4	-3
Nc1ccc(S(=O)(=O)c2ccc(N)nc2)cc1	7.7*	0	·	·	1
NC(=O)N=Nc1c(O)[nH]c2ccc([N+](=O)[O-])cc12	-5	3	8	0	·
COc1cc(-c2csc(C)n2)ccc1O	-3	-2	5	-5	·
S=c1[nH]nc(Cc2ccccc2)n1Cc1ccco1	7.7*	-1	-12	-4	0
C=CCn1cccc(C(=O)Nc2ccc(Cl)cc2)c1=O	7.8*	2	13	1	-4
Cc1ccc(S(=O)(=O)NC2=C(N3CCN(Cc4ccccc4)CC3)C(=O)c3ccccc3C2=O)cc1	7.8*	-1	0	6	-1
COc1cccc(CCc2nnc(CCC(=O)NC(C)c3c(C)nn(C)c3C)o2)c1 (stereo unspecified)	-3	0	2	-1	·
c1ccc2[nH]c3cc4ncnc4cc3nc2c1	18*	0	-3	-2	15*
CCOC(=O)C1(N(CC)CC)Sc2cc(C)ccc2NC1=O (stereo unspecified)	1	1	-9	-6	·
COC(=O)C(CC(C)C)N(Cc1ccc(Br)cc1)S(=O)(=O)CCl (stereo unspecified)	·	-1	·	·	·
NC(=O)c1ncn([C@@H]2O[C@H](C(=O)N[C@H](Cc3c[nH]c4ccccc34)C(=O)N3CCN(C(=O)N4CCCCC4)CC3)[C@@H](O)[C@H]2O)n1	·	0	·	·	·
O=C(NCC1COc2ccccc2O1)C1CCC(CNc2c(N3CCCCC3)c(=O)c2=O)CC1 (stereo unspecified)	8.9*	0	-13	-13	0
Cc1cc(C)nc(NS(=O)(=O)c2ccc(NC(=O)c3nn(-c4ccccc4)ccc3=O)cc2)n1	14*	0	-2	-10	-4
Cc1cccc2c1N(CCOc1ccccc1Cl)C(=O)C2=O	8.0*	-1	-6	-2	-1
C[C@@H]1CNC(=O)c2c(C(=O)N(C)Cc3ccccc3)ncn21	·	1	·	·	·
O=C(NCc1ccccc1Cl)[C@H]1CCCN1C(=O)[C@H]1CCCN1C(=O)c1cccs1	9.2*	-1	·	·	-3
O=C(CSc1n[nH]c(=O)[nH]c1=O)N/N=C/c1ccccc1O	1	0	-12	1	·
CCOc1ccc(C2=Nn3c(nnc3-c3ccccc3OC)SC2)cc1	-1	0	-6	3	·
O=C(C[C@@H]1C=C[C@@H](NC(=O)C2CC2)[C@@H](CO)O1)NCc1ccccc1Cl	·	0	·	·	·
O=C(N/N=C/C=C/c1ccccc1)c1cccc(Br)c1	-1	4	9	-5	·
Cc1cc(C#N)c(C)n1-c1cc(C(F)(F)F)ccc1N1CCOCC1	8.6*	-1	-7	0	0
